Assay [1] deals with Pantothenate synthetase (Mycobacterium tuberculosis (strain ATCC 25618 / H37Rv)) (UniProt P9WIL5). Kind of assay: Recombinant Mtb pantothenate synthetase (PanC) inhibitors, coupled enzyme, confirmatory (AID 375; call rule not given here;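 note: 0% = full reaction with vehicle and 100% = no enzyme background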). The settings on record: coupled enzyme assay; at 10 µM, stronger effect = higher value.
Assay [2] can be described thus: SK-BR-3 cell growth inhibitors, pilot screen, 24 h, human (AID 572;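 active = viability at or below 10% of carrier control in both of two separate runs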;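 note: compound exposure lasted between 18 and 24 h rather than exactly 24 h; 100% = carrier-treated control wells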). The settings on record: SK-BR-3 viability, CellTiter-Glo luminescence, at 10 µM, stronger effect = lower value. For orientation: ATP-based viability assays read luminescence as a measure of living cells.
Assay [3] can be described thus: HUVEC growth inhibition – cell-based, human, primary screen (AID 575;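 active = viability at or below 30% in both replicate assays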;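 note: 100% = median of untreated cell wells with 0.1% DMSO on each plate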). Conditions: HUVEC proliferation, CellTiter-Glo luminescence, 72 h; at 10 µM; stronger effect = lower value.
Assay [4] can be described thus: growth inhibitors of H69AR lung tumor, primary screen, human, duplicate replicates (AID 580;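 active = viability at or under a set limit in both replicates, limit being median viability minus 3 SD, cut at about 48% in these data, passing the limit was not always enough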;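 note: 100% = mean luminescence of untreated wells and 0% = no signal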). Conditions: H69AR lung tumor cells viability, ATP luminescence, 72 h; at 10 µM; stronger effect = lower value.
A short description of assay [5]: reversal of MRP1-mediated doxorubicin resistance, pilot screen, H69AR cells, doxorubicin co-treatment (AID 601). The settings on record: CellTiter-Glo, 72 h, at 10 µM; for differential viability (reversal): stronger effect = higher value.
Assay [6] is described as follows: 384-well plate pilot, post-Golgi transport modulator project, inhibition of yeast transport mutant growth (AID 636; in the data active = inhibition above about 31%). The settings on record: absorbance 615 nm, about 18 h, stronger effect = higher value.
Assay [7] can be described thus: growth suppression of yeast trafficking mutant, preliminary HTS, modulators of trafficking downstream of Golgi apparatus project, 1536-format plate, OD 615 nm (AID 637; in the data active = inhibition above about 30%). The settings on record: yeast transport mutant growth, absorbance 615 nm, 18 h; stronger effect = higher value.
Assay [8] can be described thus: OD615 S. cerevisiae growth inhibition, permissive medium, pilot counter-assay, permissive growth control for S. cerevisiae lifespan shortening project (AID 705;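 active = growth inhibition above 25% in both replicates, a cutoff set 3 SD above the mean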). Conditions: OD615, 24 h, at 10 µM, stronger effect = higher value.
The nature of assay [9]: Restrictive medium S. cerevisiae growth inhibition, OD615, pilot screen of yeast lifespan reduction project, restrictive growth control (AID 706;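 active = growth inhibition above a set limit, 3 SD over mean compound inhibition, in both replicates, cut at about 43% in these data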;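 note: modified DeaD lifespan yeast strain shifted to restrictive glucose medium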). Conditions: OD615, 48 h, at 10 µM, stronger effect = higher value.
A short description of assay [10]: viability gain of MRP-1-high H69AR cells under doxorubicin, pilot screen, MRP-1 activator project, CellTiter-Glo, duplicate (AID 807;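 active = viability increase at or above a cutoff of the median across tested compounds plus 3 SD, cut at about 8.5% in these data, passing the limit was not always enough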;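 note: compound pretreatment 18-22 h then 72 h combined with doxorubicin; 0% = doxorubicin alone and 100% = vehicle without doxorubicin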). The settings on record: H69AR viability with doxorubicin, CellTiter-Glo luminescence; at 10 µM; stronger effect = higher value.
Assay [11] is described as follows: growth suppression of beta-catenin knockout HCT116, pilot screen, human colon tumor cells (AID 823;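 active = cell viability at or below a set limit in both duplicate runs, the limit being the all-compound median minus 4 SD, cut at about 23% in these data, passing the limit was not always enough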;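 note: 0% = wells killed by 20 µM Hyamine and 100% = untreated DMSO cell wells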). Conditions: CellTiter-Glo, 60 h, at 10 µM, stronger effect = lower value.
A short description of assay [12]: inhibitors of the yeast RAM network, pilot screen, dse1pr::URA3 reporter, 5-FOA selection (AID 869;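 active = inhibition over a set limit, the all-compound mean plus 3 SD, in both replicate runs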;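 note: 0% = DMSO wells with no growth and 100% = 10 µM 1-NA-PP1 with full growth; RAM network block rescues cells from 5-FOA so hits raise OD615 growth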). The settings on record: S. cerevisiae dse1pr::URA3 5-FOA growth, OD615, 2 d, at 10 µM, stronger effect = higher value.
Setting [13] is: H69AR cells + 2 uM doxorubicin, measured here: viability with 2 uM doxorubicin, stronger effect = lower value.
Setting [14] is: H69AR cells, compound alone cytotoxicity.

Molecules are shown by their SMILES. Inconclusive results are not listed. Activity calls are given as the source filed them.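 Rule for the calls, unless noted: active = viability loss from added drug above about 55%, and viability with drug at most 40%, in both replicates (limit read from the data, passing the limit was not always enough); inconclusive = both conditions met in only one replicate; inactive = neither replicate meets both conditions.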

Pantothenate synthetase (Mycobacterium tuberculosis (strain ATCC 25618 / H37Rv)), sequence (P9WIL5 whole entry, looked up): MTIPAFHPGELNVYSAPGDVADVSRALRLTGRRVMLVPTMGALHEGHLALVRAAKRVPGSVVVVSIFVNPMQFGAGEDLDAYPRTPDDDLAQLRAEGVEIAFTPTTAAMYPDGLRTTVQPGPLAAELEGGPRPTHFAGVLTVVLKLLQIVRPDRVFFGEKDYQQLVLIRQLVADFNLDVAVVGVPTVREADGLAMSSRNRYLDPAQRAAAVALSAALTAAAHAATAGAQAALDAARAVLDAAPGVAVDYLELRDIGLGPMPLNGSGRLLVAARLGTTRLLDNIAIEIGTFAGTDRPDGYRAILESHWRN

For `COc1ccccc1CN1CCN(C(=O)Cc2ccccc2)CC1`, the figures for the inhibition in [1], in [6] and in assay [7] were 1% (inactive), -4.8% (inactive) and -4.36% (inactive), respectively. The viability (in general, a read-out of living cells in per cent, often relative to untreated cells) in [2] is 97% (inactive); in assay [3], 101% (inactive); in assay [4] it was 99.6% (inactive); in assay [5] (setting [13]), 96.1%; in assay [5] (setting [14]), 99.6%. The differential viability (reversal) in [5] (H69AR cells + 2 uM doxorubicin) is 3.51% (inactive).
For the molecule `CN(C)[C@@H]1C(=O)C(C(N)=O)=C(O)[C@@]2(O)C(=O)C3=C(O)c4c(O)cccc4[C@@](C)(O)[C@H]3[C@H](O)[C@@H]12`, the inhibition (usually the change of the read-out against control, counted positive when it falls) is 3% (inactive) in assay [1], 0.52% (inactive) in [6] and 1.17% (inactive) in assay [7]. Moreover, the viability in [2] was 115% (inactive); in assay [3], 101% (inactive); in assay [4], 103% (inactive); in assay [5] (setting [13]) it was 101%; in assay [5] (setting [14]), 103%. In addition, in assay [5] (H69AR cells + 2 uM doxorubicin), the differential viability (reversal) was 2.03% (inactive).
Regarding `O=c1[nH]c(=O)n(Cc2ccc(F)cc2)c(O)c1C=NCCCN1CCOCC1`, the results for the inhibition in [1], in assay [6] and in assay [7] were 0% (inactive), -1.6% (inactive) and -2.22% (inactive), respectively. Further, the viability is 96% (inactive) in [3], 95.5% (inactive) in assay [4], 91.9% in assay [5] (setting [13]) and 95.5% in [5] (setting [14]). For the same molecule, in assay [5] (H69AR cells + 2 uM doxorubicin), the differential viability (reversal) is 3.54% (inactive).
As for `O=c1[nH]c2ccccc2n1C1CCN(CCCC(c2ccc(F)cc2)c2ccc(F)cc2)CC1`, the inhibition in [1] is 5% (inactive). The values for the viability in assay [3], in assay [5] (setting [13]) and in [5] (setting [14]) were 2.55% (active), 1.62% and 1.16%, respectively. In assay [5] (H69AR cells + 2 uM doxorubicin), the differential viability (reversal) is -0.46% (inactive).
As for `CCOC(=O)C(C)Oc1cc(C)cc2oc(=O)c3c(c12)CCCC3` (centres undefined), the growth inhibition is -9.51% (inactive) in assay [8] and -2.87% (inactive) in assay [9]. Besides, the viability increase in assay [10] is -4.65% (inactive). In addition, in [11], the viability was 70.3% (inactive). For the same molecule, in [12], the inhibition was 1.43% (inactive).
Consider `Cc1ccc2c(c1)[C@@H]1CN(C)CC[C@@H]1N2C(=O)Nc1cccc(C(F)(F)F)c1`, for which the inhibition is 9% (inactive) in [1], 1.45% (inactive) in [6] and 1.15% (inactive) in assay [7]. Further, the viability in assay [4] was 69.9% (inactive); in assay [5] (setting [13]), 78.1%; in [5] (setting [14]), 69.9%. For the same molecule, the differential viability (reversal) in assay [5] (H69AR cells + 2 uM doxorubicin) was -8.21% (inactive).
As for `CCC(C(=O)N1CCC2(CC1)OCCO2)c1ccccc1` (centres undefined), the results for the inhibition in [1], in assay [6] and in assay [7] were 0% (inactive), -6.4% (inactive) and 1.43% (inactive), respectively. Besides, the viability in [3] is 102% (inactive); in [4], 93% (inactive); in assay [5] (setting [13]) it was 79.8%; in assay [5] (setting [14]) it was 93%. Moreover, the differential viability (reversal) in [5] (H69AR cells + 2 uM doxorubicin) is 13.2% (inactive).
Regarding `NCC(CC(=O)O)c1ccc(Cl)cc1` (centres undefined), the inhibition was 0% (inactive) in assay [1], -1.43% (inactive) in assay [6] and 4.67% (inactive) in assay [7]. The viability in assay [2] was 83% (inactive); in assay [3] it was 78.3% (inactive); in assay [4] it was 106% (inactive); in assay [5] (setting [13]), 107%; in assay [5] (setting [14]) it was 106%. Besides, in [5] (H69AR cells + 2 uM doxorubicin), the differential viability (reversal) was -1.38% (inactive).
For `C[N+]1(C)CCN(c2ccccc2)CC1`, the figures for the inhibition in assay [1], in assay [6] and in [7] were 8% (inactive), -1.69% (inactive) and 0.5% (inactive), respectively. Moreover, the viability in assay [2] is 118% (inactive); in assay [3] it was 95.8% (inactive); in [4], 84.9% (inactive); in assay [5] (setting [13]) it was 97%; in assay [5] (setting [14]), 84.9%. Moreover, the differential viability (reversal) in assay [5] (H69AR cells + 2 uM doxorubicin) was -12.1% (inactive).
In the case of `Clc1ccc(COC(Cn2ccnc2)c2ccc(Cl)cc2Cl)cc1` (centres undefined), the inhibition in [1] is 2% (inactive). Besides, the viability is 123% (inactive) in [2], 73.4% (inactive) in [3], 48% in [5] (setting [13]) and 38.5% in [5] (setting [14]). For the same molecule, the differential viability (reversal) in assay [5] (H69AR cells + 2 uM doxorubicin) was -9.47% (inactive).
`C[C@H]1CCCC(=O)CCCCCc2cc(O)cc(O)c2C(=O)O1`: the inhibition in assay [1] was 2% (inactive); in assay [6], 0.26% (inactive); in assay [7], -1.83% (inactive). Besides, the viability was 107% (inactive) in [2], 87.3% (inactive) in assay [4], 110% in assay [5] (setting [13]) and 87.3% in [5] (setting [14]). Besides, in [5] (H69AR cells + 2 uM doxorubicin), the differential viability (reversal) is -23% (inactive).
For the molecule `C[C@H]1OC[C@@H](C[N+](C)(C)C)O1`, the inhibition in assay [1] is 0% (inactive); in assay [6], -1.43% (inactive); in assay [7], 4.67% (inactive). Also, the viability in assay [2] was 103% (inactive); in [3], 99.6% (inactive); in assay [4], 106% (inactive); in assay [5] (setting [13]), 98.6%; in assay [5] (setting [14]), 106%. Moreover, the differential viability (reversal) in assay [5] (H69AR cells + 2 uM doxorubicin) is 7.41% (inactive).
`C[N+]1(C)[C@@H]2CC(OC(=O)[C@H](CO)c3ccccc3)C[C@H]1[C@@H]1O[C@@H]12` (some centres undefined): the inhibition in [1] was 0% (inactive); in [6], -2.21% (inactive); in [7], 8.67% (inactive). For the same molecule, the viability in [2] is 97% (inactive); in assay [3], 101% (inactive); in assay [4], 106% (inactive); in assay [5] (setting [13]), 97.7%; in [5] (setting [14]) it was 106%. In addition, the differential viability (reversal) in assay [5] (H69AR cells + 2 uM doxorubicin) is 8.56% (inactive).
In the case of `CC(C)[C@@]1(NC(=O)[C@@H]2C[C@@H]3c4cccc5[nH]cc(c45)C[C@H]3N(C)C2)O[C@@]2(O)[C@@H]3CCCN3C(=O)[C@H](Cc3ccccc3)N2C1=O`, the inhibition in [1] was 4% (inactive); in assay [6] it was -1.56% (inactive); in assay [7] it was -1.67% (inactive). Further, the viability in assay [2] was 111% (inactive); in assay [3] it was 4.38% (active); in assay [4], 73.8% (inactive); in [5] (setting [13]) it was 77.3%; in [5] (setting [14]), 73.8%. Also, the differential viability (reversal) in assay [5] (H69AR cells + 2 uM doxorubicin) is -3.47% (inactive).
Turning to `COP(=O)(OC)C(O)C(Cl)(Cl)Cl` (centres undefined), the inhibition was 0% (inactive) in [1], -1.56% (inactive) in assay [6] and -3.83% (inactive) in assay [7]. Moreover, the viability in assay [2] is 122% (inactive); in assay [3] it was 95.5% (inactive); in assay [4], 82.6% (inactive); in [5] (setting [13]), 85.7%; in [5] (setting [14]), 82.6%. Further, the differential viability (reversal) in assay [5] (H69AR cells + 2 uM doxorubicin) was -3.13% (inactive).

(Values after PubChem BioAssay.)
